From the supplement of paper PMC11383364 come the findings set out here.

Values joined by “and” are separate entries in the source; they are usually repeats but may differ in a detail not shown here. Identical values can stand only once.

The subject of this experiment is SUM149. Put plainly: percent difference in area under dose-response curve of relative cell number, RPMI vs HPLM; higher = drug relatively more effective in HPLM than RPMI (negative = less effective in HPLM). Conditions: treatment time: 72 h; dose range: 10-point, 1 nM to 20 µM; media compared: RPMI vs HPLM. The procedure: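 SUM149 triple-negative breast cancer cells, 500 cells/well in 384-well plates, were grown in RPMI or human plasma-like medium (HPLM) with 5% dialyzed FBS. They were pin-transferred with an anticancer plus metabolic-inhibitor library in 10-point dose series (20 µM to 1 nM). After 72 h, cells were fixed, stained with bisbenzimide and counted by Acumen plate cytometry. The AUC of relative survival vs dose was computed per medium, and the percent difference in AUC between RPMI and HPLM is reported.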
Regarding `O=C(NCCCNc1nc(Nc2cccc(NC(=O)N3CCCC3)c2)ncc1I)c1cccs1`, the “percent difference in area under dose-response curve” value (“percent difference in area” for short) is -9.09%.

In the case of `Nc1nc(Nc2ccc(S(N)(=O)=O)cc2)nn1C(=O)c1c(F)cccc1F`, the “percent difference in area” value was -1.01%.

Take `O=C(NOC[C@H](O)CO)c1ccc(F)c(F)c1Nc1ccc(I)cc1F`: the “percent difference in area” value is -8.94%.

For `CCOC(=O)[C@@H](N)CCC(=O)N[C@@H](CSCc1ccccc1)C(=O)N[C@@H](C(=O)OCC)c1ccccc1` [Telintra], the “percent difference in area” value came to 2.03%.

Consider `O=C(/C=C/c1cccnc1)NCCCCC1CCN(C(=O)c2ccccc2)CC1`, for which the “percent difference in area” value is -32.8%.

In the case of `CC(=O)O[C@@]12CO[C@@H]1C[C@H](O)[C@@]1(C)C(=O)[C@H](O)C3=C(C)[C@@H](OC(=O)[C@H](O)[C@@H](NC(=O)OC(C)(C)C)c4ccccc4)C[C@@](O)([C@@H](OC(=O)c4ccccc4)[C@H]21)C3(C)C` [Docetaxel], the “percent difference in area” value was -42.7%.

Take `CC(C)c1cc(C(C)C)c(CC(=O)NS(=O)(=O)Oc2c(C(C)C)cccc2C(C)C)c(C(C)C)c1` [Avasimibe]: the “percent difference in area” value was -0.523%.

On to `CC(C)(C)c1ccc(S(=O)(=O)NCc2ccc(C(=O)Nc3cccnc3)cc2)cc1`, for which the “percent difference in area” value is -12.4%.

As for `CO[C@@H](C(=O)N1Cc2[nH]nc(NC(=O)c3ccc(N4CCN(C)CC4)cc3)c2C1)c1ccccc1` [Danusertib], the “percent difference in area” value was -17.3%.

Turning to `Cc1cc2c(C(=O)NC[C@H](C)c3ccccc3)c(O)c(O)cc2c(O)c1-c1c(C)cc2c(C(=O)NC[C@H](C)c3ccccc3)c(O)c(O)cc2c1O` [Sabutoclax], the “percent difference in area” value is -9.94%.

As to `C#Cc1cccc(Nc2ncnc3cc(OCCOC)c(OCCO)cc23)c1`, the “percent difference in area” value was -0.553%.

For the compound `c1ccc(Cn2nnc3c(Sc4nc5ccccc5o4)ncnc32)cc1`, the “percent difference in area” value worked out at 0.823%.

Turning to `O=C(CCCCCCC(=O)Nc1ccccc1)NO` [Vorinostat], the “percent difference in area” value turned out to be 4.7%.

In the case of `Nc1ncn([C@@H]2O[C@H](CO)[C@@H](O)[C@H]2O)c(=O)n1` [Azacitidine], the “percent difference in area” value was -13.8%.

As to `C=CC(=O)N1CCC[C@@H](n2nc(-c3ccc(Oc4ccccc4)cc3)c3c(N)ncnc32)C1`, the “percent difference in area” value is 7.26%.

Regarding `Cc1cnc(Nc2ccc(OCCN3CCCC3)cc2)nc1Nc1cccc(S(=O)(=O)NC(C)(C)C)c1`, the “percent difference in area” value is -10.7%.

On to `COc1c(C)c2c(c(O)c1C/C=C(\C)CCC(=O)O)C(=O)OC2` [Mycophenolic_Acid], for which the “percent difference in area” value was -8.4%.

Take `C=CCN(C)CCCCCCOc1ccc(C(=O)c2ccc(Br)cc2)c(F)c1`: the “percent difference in area” value is -0.097%.

For the compound `CC(C)C[C@@H](C(=O)N[C@H](C(=O)OC1CCCC1)c1ccccc1)[C@H](O)C(=O)NO`, the “percent difference in area” value was -3.27%.

`N[C@H](C(=O)O)[C@@H]1CC(Cl)=NO1` [Acivicin]: the “percent difference in area” value is 9.22%.

For the compound `N#Cc1c(NC(=O)c2cccc3ccccc23)sc2c1CCCC2` [JNK_Inhibitor_IX], the “percent difference in area” value is -13.1%.

In the case of `CN1CCC(CNc2ccc3ncc(-c4cccc(OC(F)(F)F)c4)n3n2)CC1` [SGI1776_free_base], the “percent difference in area” value was -10.5%.

On to `S=C(NCc1ccc2c(c1)OCO2)N1CCN(c2ncnc3c2oc2ccccc23)CC1` [Amuvatinib], for which the “percent difference in area” value is 1.06%.

With `COc1ccc(-c2ccc3c(N4CCOC[C@@H]4C)nc(N4CCOC[C@@H]4C)nc3n2)cc1CO`, the “percent difference in area” value was -2.88%.

Regarding `CN(C)CCOc1ccc(/C(=C(/CCCl)c2ccccc2)c2ccccc2)cc1` [Toremifene_Citrate], the “percent difference in area” value was determined as 2.31%.

With `CS(=O)(=O)c1cccc(CNc2nc(Nc3ccc4c(c3)CCC(=O)N4)ncc2C(F)(F)F)c1`, the “percent difference in area” value is -3.53%.

On to `C[C@@H](Oc1cc(-n2cnc3ccc(CN4CCN(C)CC4)cc32)sc1C(N)=O)c1ccccc1C(F)(F)F`, for which the “percent difference in area” value was -20.5%.

For `COC(=O)c1ccc2c(c1)NC(=O)/C2=C(\Nc1ccc(N(C)C(=O)CN2CCN(C)CC2)cc1)c1ccccc1`, the “percent difference in area” value was 3.26%.

With `CCCCCCCCCCCCC/C=C/[C@@H](O)[C@H](CO)N(C)C` [N_N_Dimethylsphingosine], the “percent difference in area” value is 6.06%.

For `O=C(O)c1ccc2c(c1)nc(Nc1cccc(Cl)c1)c1ccncc12`, the “percent difference in area” value came out at 0.753%.

As for `COc1cc2c(N3CCN(C(=O)Nc4ccc(OC(C)C)cc4)CC3)ncnc2cc1OCCCN1CCCCC1` [Tandutinib], the “percent difference in area” value was -4.18%.

Turning to `CNC(=O)c1cc(COc2nnc(Nc3ccc(Cl)cc3)c3ccoc23)ccn1` [Telatinib], the “percent difference in area” value came out at 2.16%.

With `CN(C)CC[C@H](CSc1ccccc1)Nc1ccc(S(=O)(=O)NC(=O)c2ccc(N3CCN(Cc4ccccc4-c4ccc(Cl)cc4)CC3)cc2)cc1[N+](=O)[O-]`, the “percent difference in area” value was -4.67% and 1.88%.

In the case of `Cc1ccc(NC(=O)c2cccc(C(C)(C)C#N)c2)cc1Nc1ccc2ncn(C)c(=O)c2c1`, the “percent difference in area” value is -22.2%.

As for `COc1cc2/c(=N/c3ccc(Br)cc3F)nc[nH]c2cc1OCC1CCN(C)CC1` [Vandetanib], the “percent difference in area” value is -3.62%.

Regarding `O=C(Nc1ccc(OC(F)(F)F)cc1)c1sccc1NCc1ccnc2ccccc12`, the “percent difference in area” value worked out at 6.56%.

Regarding `Cc1cnc(-c2ccccc2C(C)C)nc1NCc1ccc(-n2ccnn2)cc1`, the “percent difference in area” value is -3.5%.

Turning to `OC(c1cc(C(F)(F)F)nc2c(C(F)(F)F)cccc12)C1CCCCN1` (stereo not given) [Mefloquine], the “percent difference in area” value came out at 3.47%.

`Nc1nc(=S)c2[nH]cnc2[nH]1` [6_Thioguanine]: the “percent difference in area” value is -37.9%.

For `CCN(CC)CCCCNc1ncc2cc(-c3cc(OC)cc(OC)c3)c(NC(=O)NC(C)(C)C)nc2n1`, the “percent difference in area” value amounted to 1.69%.
